From publication PMC5540273 (PLoS ONE, 2017) come the findings set out here.

Among the test systems are CDC2L2; CDK2; CDK3; CDK4-cyclinD1; CDK4-cyclinD3; CDK4; CDK5; CDK7.
Common to all, as to settings: concentration: 1 μM, replicates: in singlicate; n = 1
For a further experiment, the system named is T1, CDC2L5.
T1 construct: gene CDK13

The next experiment has as its system T2, CDK11.
T2 construct: gene CDK19
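Note: KINOMEscan kinase panel screen.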

For the molecule `COC(=O)Nc1nc2ccc(Oc3ccc(NC(=O)Nc4cc(C(F)(F)F)ccc4F)cc3)cc2[nH]1.Cl` [GW654607], the “%Inh” value with CDC2L2 amounted to 4%; in the experiment with CDC2L5, 6%; in the experiment with CDK11, 87%; with CDK2 it was 30%; in the experiment with CDK3, 18%; in the experiment on CDK4-cyclinD1 it was 0%. For the same molecule, the “%Inh” value came to 0% in the experiment with CDK4-cyclinD3, 26% in the experiment with CDK4, 17% with CDK5 and 97.4% in the experiment on CDK7.
As for `COc1ccc(C)c(Nc2ccnc(Nc3ccc(-c4cnc[nH]4)cc3)n2)c1.Cl` [GW784041], the “%Inh” value came out at 16% with CDC2L2; 0% in the experiment with CDC2L5; 2% in the experiment with CDK11; 0% in the experiment with CDK2; 3% in the experiment on CDK3; 0% in the experiment with CDK4-cyclinD1. Moreover, the “%Inh” value in the experiment with CDK4-cyclinD3, with CDK4, in the experiment on CDK5 and with CDK7 was 0% in each case.
In the case of `Cc1ccc(Nc2ccnc(Nc3ccc(C)c(F)c3)n2)cc1O.Cl` [GW582868], the “%Inh” value is listed as 0% in the experiment with CDC2L2; 0% in the experiment on CDC2L5; 6% with CDK11; 0% in the experiment with CDK2; 0% in the experiment with CDK3; 0% in the experiment on CDK4-cyclinD1. The “%Inh” value with CDK4-cyclinD3 worked out at 5%; in the experiment with CDK4 it was 0%; in the experiment with CDK5, 0%; in the experiment with CDK7 it was 0%.
With `Cc1ccc(-c2ccc3occ(-c4ccc(S(C)=O)cc4)c3c2)nn1` (stereo not drawn), the “%Inh” value in the experiment on CDC2L2 is 0%; in the experiment with CDC2L5, 24%; in the experiment with CDK11, 29%; in the experiment on CDK2 it was 36%; with CDK3 it was 4%; in the experiment on CDK4-cyclinD1 it was 0%. Moreover, the “%Inh” value in the experiment with CDK4-cyclinD3, with CDK4, in the experiment on CDK5 and with CDK7 was 0% throughout.
For the molecule `Cc1nn2c(=O)cc(N3CCO[C@H](C)C3)nc2n1Cc1cccc(Cl)c1Cl` [GSK2373693], the “%Inh” value worked out at 4% in the experiment on CDC2L2; 0% with CDC2L5; 3% in the experiment with CDK11; 54% with CDK2; 76% in the experiment with CDK3; 53% with CDK4-cyclinD1. The “%Inh” value was 2% with CDK4-cyclinD3, 13% in the experiment on CDK4, 0% with CDK5 and 0% in the experiment with CDK7.
Take `COc1cccc(-c2nc(-c3ccccc3)[nH]c2-c2ccncc2)c1` [SB-610250]: the “%Inh” value is reported as 0% in the experiment on CDC2L2; 0% in the experiment with CDC2L5; 22% in the experiment with CDK11; 2% with CDK2; 24% with CDK3; 0% in the experiment on CDK4-cyclinD1. Moreover, the “%Inh” value is 7% in the experiment on CDK4-cyclinD3, 0% in the experiment with CDK4, 0% in the experiment with CDK5 and 0% in the experiment on CDK7.
For the molecule `Cn1cc(-c2ccc3c(c2)CCN3C(=O)Cc2cc(F)cc(F)c2F)c2c(N)ncnc21` [GSK2634140], the “%Inh” value amounted to 19% in the experiment on CDC2L2; 0% in the experiment with CDC2L5; 86% with CDK11; 8% in the experiment with CDK2; 45% with CDK3; 0% with CDK4-cyclinD1. Further, the “%Inh” value is listed as 0% with CDK4-cyclinD3, 26% in the experiment with CDK4, 0% in the experiment with CDK5 and 0% with CDK7.
As for `Cc1ccc(NC(=O)c2ccnc(N3CCCCC3)c2)cc1-c1ccc(C(=O)NCC2CC2)cc1` [GW775610], the “%Inh” value turned out to be 0% in the experiment with CDC2L2; 0% in the experiment with CDC2L5; 0% in the experiment on CDK11; 36% in the experiment on CDK2; 0% in the experiment on CDK3; 20% in the experiment with CDK4-cyclinD1. Further, the “%Inh” value is given as 0% with CDK4-cyclinD3, 0% with CDK4, 8% in the experiment on CDK5 and 0% with CDK7.
Consider `COc1cccc(C2=C(Nc3cccc(O)c3)C(=O)NC2=O)c1` [SB-390771], for which the “%Inh” value in the experiment on CDC2L2 was 15%; in the experiment with CDC2L5 it was 0%; in the experiment with CDK11, 0%; with CDK2 it was 18%; in the experiment on CDK3, 13%; in the experiment with CDK4-cyclinD1 it was 0%. The “%Inh” value was determined as 0% in the experiment with CDK4-cyclinD3, 0% in the experiment on CDK4, 0% in the experiment on CDK5 and 98.3% with CDK7.
`COc1ccc(NC(=O)c2ccoc2)cc1-c1ccc(C(=O)NCC2CC2)cc1` [GW810437]: the “%Inh” value in the experiment with CDC2L2 was 6%; with CDC2L5 it was 16%; in the experiment with CDK11 it was 11%; in the experiment with CDK2, 0%; in the experiment on CDK3 it was 2%; with CDK4-cyclinD1 it was 0%. Besides, the “%Inh” value is reported as 0% with CDK4-cyclinD3, 15% in the experiment on CDK4, 0% in the experiment with CDK5 and 26% with CDK7.
As for `N#Cc1cnc2cc(-c3cnc(CNCCN4CCOCC4)s3)ccc2c1Nc1ccc(Oc2ccccc2)cc1` [GW664114], the “%Inh” value with CDC2L2 is 6%; in the experiment on CDC2L5, 0%; with CDK11, 0%; in the experiment with CDK2, 0%; in the experiment on CDK3, 7%; in the experiment with CDK4-cyclinD1, 0%. The “%Inh” value is on record as 4% in the experiment with CDK4-cyclinD3, 10% with CDK4, 0% with CDK5 and 15% in the experiment with CDK7.
Regarding `Cc1ccccc1CC(=O)N1CCc2cc(-c3cn(C)c4ncnc(N)c34)ccc21` [GSK2603346], the “%Inh” value in the experiment with CDC2L2 stood at 3%; in the experiment on CDC2L5, 0%; in the experiment on CDK11 it was 81%; in the experiment on CDK2, 6%; in the experiment with CDK3, 2%; in the experiment with CDK4-cyclinD1, 0%. Also, the “%Inh” value is given as 0% in the experiment with CDK4-cyclinD3, 29% in the experiment with CDK4, 0% with CDK5 and 0% with CDK7.
Consider `Cl.Cl.NCC(NC(=O)c1cc(-c2cccnc2)c(-c2ccnc3[nH]ccc23)s1)c1ccccc1` (stereo not drawn) [GSK1323434], for which the “%Inh” value in the experiment on CDC2L2 is 9%; in the experiment on CDC2L5, 0%; with CDK11, 8%; in the experiment with CDK2, 3%; with CDK3, 26%; in the experiment on CDK4-cyclinD1, 39%. For the same molecule, the “%Inh” value is on record as 0% in the experiment with CDK4-cyclinD3, 79% with CDK4, 0% with CDK5 and 50% in the experiment on CDK7.
Consider `O=C(Nc1c(F)cccc1F)c1cc(C(=O)c2ccccc2F)c[nH]1` [GSK1326180], for which the “%Inh” value with CDC2L2 is 0%; with CDC2L5, 0%; in the experiment with CDK11 it was 6%; with CDK2 it was 0%; in the experiment with CDK3, 16%; in the experiment with CDK4-cyclinD1 it was 33%. Further, the “%Inh” value is 0% in the experiment on CDK4-cyclinD3, 14% in the experiment on CDK4, 0% in the experiment with CDK5 and 0% with CDK7.
Turning to `Cc1ccc(NC(=O)c2cccc(N3CCCCC3)c2)cc1-c1ccc(C(=O)NCC2CC2)cc1` [GSK1917008], the “%Inh” value in the experiment with CDC2L2 is listed as 8%; in the experiment on CDC2L5 it was 0%; in the experiment with CDK11 it was 8%; with CDK2, 2%; in the experiment with CDK3 it was 8%; with CDK4-cyclinD1 it was 0%. Besides, the “%Inh” value with CDK4-cyclinD3 amounted to 1%; with CDK4, 0%; in the experiment on CDK5 it was 2%; in the experiment with CDK7 it was 0%.
